PubChem BioAssay (NCI)
The panel holds about 83,000 compounds, 20% with a hit somewhere; the sample as a whole holds those more often.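 Activity criterion: percent growth below 10, measured after cells in 96-well plates were exposed to a single compound concentration for 48 hours.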 Activity calls are given as the source filed them.

What was measured:
Experiment in all cases: NCI-60 one-dose screen, 48 h (100 = growth as untreated, 0 = no growth, -100 = all killed)
Conditions in all cases: 10 µM
SR leukemia = test system: SR leukemia
RPMI-8226 leukemia = test system: RPMI-8226 leukemia
OVCAR-8 ovarian = test system: OVCAR-8 ovarian
OVCAR-5 ovarian = test system: OVCAR-5 ovarian
OVCAR-4 ovarian = test system: OVCAR-4 ovarian
SK-OV-3 ovarian = test system: SK-OV-3 ovarian
IGROV1 ovarian = test system: IGROV1 ovarian
OVCAR-3 ovarian = test system: OVCAR-3 ovarian
HS 578T breast = test system: HS 578T breast
NCI/ADR-RES ovarian = test system: NCI/ADR-RES ovarian

Measured: growth

Cc1ncc([N+](=O)[O-])n1CCOc1ccc(C(=O)/C=C/c2ccc(C(F)(F)F)cc2)cc1
inactive: RPMI-8226 leukemia 12.9% | OVCAR-8 ovarian 51.8% | OVCAR-5 ovarian 90% | OVCAR-4 ovarian 100% | SK-OV-3 ovarian 79.4% | IGROV1 ovarian 80.4% | OVCAR-3 ovarian 51.3% | HS 578T breast 66.9% | NCI/ADR-RES ovarian 65.9%
active: SR leukemia -13.2%

CCOc1cc(Br)c(C(C)NC(=O)c2cccc(OC)c2)cc1OCC (stereo not given)
inactive: RPMI-8226 leukemia 36.3% | OVCAR-8 ovarian 84.3% | OVCAR-5 ovarian 88.7% | OVCAR-4 ovarian 64.5% | SK-OV-3 ovarian 96% | IGROV1 ovarian 73.8% | OVCAR-3 ovarian 74.8% | HS 578T breast 75.5% | NCI/ADR-RES ovarian 94.4%
active: SR leukemia 3.32%

COc1cc(-c2nc3ccccc3[nH]2)ccc1OCc1nnc(-c2ccc(Br)cc2)o1
inactive: RPMI-8226 leukemia 51.5% | OVCAR-8 ovarian 75.7% | OVCAR-5 ovarian 109% | OVCAR-4 ovarian 85.1% | SK-OV-3 ovarian 108% | IGROV1 ovarian 87.4% | OVCAR-3 ovarian 110% | HS 578T breast 78.4% | NCI/ADR-RES ovarian 92.5%
active: SR leukemia -25.7%

CCCc1c(CC)c(=N)c2ccccc2n1C
active: SR leukemia -27.5% | RPMI-8226 leukemia -17%
inactive: OVCAR-8 ovarian 76.1% | OVCAR-5 ovarian 100% | OVCAR-4 ovarian 79.7% | SK-OV-3 ovarian 91.3% | IGROV1 ovarian 82.8% | OVCAR-3 ovarian 85% | HS 578T breast 76.5% | NCI/ADR-RES ovarian 78.6%

CCN(Cc1ccccc1)C1CCN(Cc2cc(Br)ccc2O)CC1
active: SR leukemia 7.57%
inactive: RPMI-8226 leukemia 21.9% | OVCAR-8 ovarian 59.9% | OVCAR-5 ovarian 68.1% | OVCAR-4 ovarian 36.9% | SK-OV-3 ovarian 76.9% | IGROV1 ovarian 44.6% | OVCAR-3 ovarian 51.8% | HS 578T breast 56.6% | NCI/ADR-RES ovarian 36.1%

COc1ccc(/C=C2\SC(=S)N(CCCN3CCOCC3)C2=O)c(OC)c1
inactive: SR leukemia 72.5% | RPMI-8226 leukemia 78.4% | OVCAR-8 ovarian 96.1% | OVCAR-5 ovarian 104% | OVCAR-4 ovarian 91.1% | SK-OV-3 ovarian 105% | IGROV1 ovarian 115% | OVCAR-3 ovarian 103% | HS 578T breast 99.1% | NCI/ADR-RES ovarian 92.6%

COc1ccc(Nc2nc(NCc3ccccc3)c3ccccc3n2)cc1
inactive: SR leukemia 45.2% | RPMI-8226 leukemia 75.9% | OVCAR-5 ovarian 78.7% | SK-OV-3 ovarian 13.4% | IGROV1 ovarian 42.5% | OVCAR-3 ovarian 14.8% | NCI/ADR-RES ovarian 39.7%
active: OVCAR-8 ovarian 6.75% | OVCAR-4 ovarian -37.2% | HS 578T breast -3.28%

COc1ccc(/C(CS(=O)(=O)c2ccccc2)=N\O)cc1
inactive: SR leukemia 87% | RPMI-8226 leukemia 101% | OVCAR-8 ovarian 103% | OVCAR-5 ovarian 104% | OVCAR-4 ovarian 99.4% | SK-OV-3 ovarian 112% | IGROV1 ovarian 109% | OVCAR-3 ovarian 125% | HS 578T breast 104% | NCI/ADR-RES ovarian 115%

O=C(Nc1cccc(-c2nc3ccccc3[nH]2)c1)c1cccc(NC(=O)c2ccco2)c1
inactive: SR leukemia 23.5% | RPMI-8226 leukemia 69.2% | OVCAR-8 ovarian 87.2% | OVCAR-5 ovarian 93.8% | OVCAR-4 ovarian 80% | SK-OV-3 ovarian 102% | IGROV1 ovarian 86.2% | OVCAR-3 ovarian 98.3% | HS 578T breast 79.4% | NCI/ADR-RES ovarian 84.9%

COc1cc2c3c(cccc3c1)C(=O)N(CCN1CCCC1)C2=O
inactive: RPMI-8226 leukemia 12.2% | OVCAR-5 ovarian 34.1% | OVCAR-4 ovarian 21.6% | SK-OV-3 ovarian 34.1% | IGROV1 ovarian 23.5% | HS 578T breast 27.1% | NCI/ADR-RES ovarian 13%
active: SR leukemia 2.44% | OVCAR-8 ovarian 6.43% | OVCAR-3 ovarian 0.462%

COc1cccc(-c2nnc(COc3ccc(-c4nc5ccccc5[nH]4)cc3OC)o2)c1
active: SR leukemia 7.26%
inactive: RPMI-8226 leukemia 51% | OVCAR-8 ovarian 67.3% | OVCAR-5 ovarian 119% | OVCAR-4 ovarian 103% | SK-OV-3 ovarian 107% | IGROV1 ovarian 101% | OVCAR-3 ovarian 102% | HS 578T breast 102% | NCI/ADR-RES ovarian 89%

O=CNc1c(Cl)cc2c(c1Cl)Cc1cc([N+](=O)[O-])ccc1-2
inactive: SR leukemia 57% | RPMI-8226 leukemia 13.9% | OVCAR-8 ovarian 58.8% | OVCAR-5 ovarian 82.3% | OVCAR-4 ovarian 50.8% | SK-OV-3 ovarian 68% | IGROV1 ovarian 38.6% | OVCAR-3 ovarian 41% | HS 578T breast 75.3% | NCI/ADR-RES ovarian 57.4%

C=CCNCCCN1C(=O)c2ccc3c4c(ccc(c24)C1=O)C(=O)N(CCCNCC=C)C3=O
inactive: RPMI-8226 leukemia 11.3%
active: SR leukemia -12.8% | OVCAR-8 ovarian -14.5% | OVCAR-5 ovarian -44.6% | OVCAR-4 ovarian -98.5% | SK-OV-3 ovarian -36.9% | IGROV1 ovarian -70.3% | OVCAR-3 ovarian -18.1% | HS 578T breast -41.3% | NCI/ADR-RES ovarian -7.11%

O=C(NC1CCCC1)c1ccc(N2CCC(NCc3cccc(C(F)(F)F)c3)CC2)cc1
inactive: RPMI-8226 leukemia 71.3% | OVCAR-8 ovarian 95.2% | OVCAR-5 ovarian 94.2% | OVCAR-4 ovarian 89.5% | SK-OV-3 ovarian 98.4% | IGROV1 ovarian 94.1% | OVCAR-3 ovarian 90.4% | HS 578T breast 96.1% | NCI/ADR-RES ovarian 88.3%
active: SR leukemia 0.0064%
